# Assay outcomes from PubChem BioAssay.
# NPSR antagonist: neuropeptide S receptor (human) antagonism, cAMP; AID 1461; Potency, µM (highest dose often 38.3 µM), for inactives: at the top dose activity change, negative = inhibition, most hits filed as inhibitors; CHO-NPSR cells, cAMP TR-FRET, antagonist mode; Q6W5P4; hit rate 1% among 220,000; note: nearly all actives have a fitted effect of over 50% in size
# RORg inh: inhibitors of mouse ROR gamma transcriptional activity; AID 2551; P51450; Drosophila S2 Gal4-RORgamma UAS-luciferase reporter, 20 h; hit rate 5.4% among 310,000; Potency, µM (series often up to 53.6 µM), for inactives: top-dose activity change, negative = inhibition, hits mostly inhibitors; note: nearly all actives have a fitted effect of over 60% in size
#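 In this cell-based reporter format, copper sulfate (700 uM final) drives Gal4–ROR gamma fusion expression from a metallothionein promoter in Drosophila Schneider cells; compounds preincubated 1 hr, reporter read after 20 hr at ambient temperature.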
# B2AR arrestin: recruits beta-arrestin to the human beta2-adrenergic receptor; AID 492947; beta-arrestin recruitment to beta2AR, cell-based reporter; P07550; Potency, µM (titrated, usually from 46.1 µM), for inactives: at the top dose activation, usual class: activators; hit rate 0.02% among 330,000;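 note: 0% = DMSO controls and full agonism = EC100 isoproterenol or metaproterenol; nearly all actives have a fitted effect of over 65% in size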
# Target sequence (P07550 whole entry, looked up): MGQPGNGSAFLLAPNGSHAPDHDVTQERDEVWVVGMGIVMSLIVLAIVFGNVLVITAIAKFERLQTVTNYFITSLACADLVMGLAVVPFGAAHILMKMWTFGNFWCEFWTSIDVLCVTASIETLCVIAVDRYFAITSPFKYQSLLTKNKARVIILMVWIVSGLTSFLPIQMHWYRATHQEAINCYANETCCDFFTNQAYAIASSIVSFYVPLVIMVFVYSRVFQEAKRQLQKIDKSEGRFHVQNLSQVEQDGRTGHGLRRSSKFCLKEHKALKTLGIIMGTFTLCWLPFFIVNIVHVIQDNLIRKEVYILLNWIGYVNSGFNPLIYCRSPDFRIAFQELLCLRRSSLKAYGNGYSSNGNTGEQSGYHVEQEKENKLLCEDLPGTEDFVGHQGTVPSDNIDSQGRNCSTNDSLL
# VP16 counter: inhibits Gal4-VP16 luciferase reporter, ROR gamma counter-screen | hit rate 3.5% among 310,000 | AID 2546 | Potency, µM (series often up to 53.6 µM), for inactives: top-dose activity, negative = inhibition, usual class: inhibitors | Drosophila S2 Gal4-VP16 UAS-luciferase, luminescence, 20 h;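 note: Gal4-VP16 expression switched on by copper sulfate through the metallothionein promoter; nearly all actives have a fitted effect of over 50% in size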
# * = called active by the depositor; ? = inconclusive; / = not tested or not shown; [ ] = remark or other dose. Most compounds without a hit are left out; they make up all but 5.7% or so of the library. Calls come from the whole dose curve; as a rule, active = well fitted curve in the direction sought with a large enough effect; inconclusive = small, poorly fitted or top-dose-only effect, or another doubt; inactive = no such curve, though single readings can be large; an effect the other way counts as inactive or inconclusive. Unless noted, % is set by controls: 0 for no effect and ±100 for the full control effect; potency is the fitted concentration of half-maximal effect.
SMILES,NPSR antagonist,RORg inh,B2AR arrestin,VP16 counter
CC(=O)c1c(C)[nH]c(C(=O)OCC(=O)Nc2nnc(-c3ccccc3)o2)c1C,/,/,0.0%,/
CC(C)CC(=O)NC(c1cccs1)c1ccc2cccnc2c1O (centres undefined),-6.0%,0.7%,0.2%,-12.8%
CCOc1cc(/C=N/Nc2nc(Nc3ccccc3)nc(N3CCCCC3)n2)ccc1OCC(=O)O,-11.8%,4.47µM*,0.0%,?
Cc1ccc(C)c(S(=O)(=O)N2CCN(C(=O)c3cccnc3)CC2)c1,/,21.7%,-0.8%,-2.5%
COC(=O)c1cccc(-c2ccc(C(c3c(C)[nH][nH]c3=O)c3c(C)[nH][nH]c3=O)o2)c1,0.9%,11.2µM*,0.1%,-15.1%
Oc1ccc(-c2csc(Nc3ccccn3)n2)c(O)c1,/,11.2µM*,0.6%,?
CCn1c(=O)cc(SCC(=O)NCC2CCCO2)c2ccccc21 (centres undefined),-22.7%[46.1 µM],-1.7%,-0.3%,1.5%
CCOC(=O)N1CCC(N(CCN(C)C)C(=S)Nc2ccc(Oc3ccccc3)cc2)CC1,-42.7%,11.2µM*,0.1%,-15.9%
CN(C)C1CCN(Cc2cc(COCc3ccccc3)c3cccnc3c2O)C1 (centres undefined),/,/,3.6%,/
Cc1ccc(/C=N/n2c(-c3ccco3)n[nH]c2=S)cc1,?,7.08µM*,5.4%,?
S=C(Nc1ccc(Cl)cc1)c1nc2ccccc2s1,-11.5%[46.1 µM],0.316µM*,0.2%,1.41µM*
COc1ccc2oc(=Nc3ccccc3)c(-c3nc4ccccc4[nH]3)cc2c1,-36.6%,10µM*,-0.3%,?
COc1ccc(C(=O)Nc2ccc(S(=O)(=O)N3CCOCC3)cc2)cc1OC,1.5%[46.1 µM],-3.7%,-3.3%,-0.3%
CN1CCC(=O)N(C(CSc2ccc(Br)cc2)Cc2ccccc2)CC1 (centres undefined),/,22.1%,/,1.6%
CCCCCCCCCC(=O)N/N=C/c1ccc(C)s1,-4.5%[46.1 µM],-1.4%,0.3%,7.0%
CN(C)c1ccc(/C=N/NC(=O)c2ccc(NC(=O)c3ccccc3)cc2)cc1,-18.1%,30.4%,-0.5%,0.6%
NC=O,/,-10.1%,/,1.4%
COc1ccc(CNC(=O)CSc2nnc(-c3ccc(NC(C)=O)cc3)n2C)cc1,-14.0%[46.1 µM],-41.4%,/,6.8%
CCOC(=O)c1ccc(NC(=S)Nc2ccc(C)cc2)cc1,-19.3%,12.6µM*,-0.1%,?
CCn1cc(C(=O)Nc2ccccc2C(=O)OC)c(=O)c2ccc(C)nc21,-13.1%[46.1 µM],-16.0%,0.1%,-21.9%
O=C(Nc1nc(-c2ccccn2)cs1)C1CCCC1,-29.5%,8.91µM*,13.7%,?
CCCCC1=CC2=C(OC(C)=O)C(=O)C(C)(OC(=O)CCC(=O)OC)C(=O)C2=CO1 (centres undefined),/,-6.8%,/,-3.3%
CN(C)c1ccc(/C=N/N=C(N)N)cc1[N+](=O)[O-],-54.3%,-3.5%,-0.2%,-8.8%
O=C(NCCc1c[nH]c2ccccc12)c1ccccc1O,/,30.2%,/,-21.4%
Cc1nc2c(-c3ccc(F)cc3)c(C)[nH]n2c(=O)c1Cl,/,11.2µM*,0.0%,11.2µM*
SMILES,NPSR antagonist,RORg inh,B2AR arrestin,VP16 counter
O=C(Nc1cnn(C23CC4CC(CC(C4)C2)C3)c1)c1cnn2c(C(F)(F)F)cc(-c3ccco3)nc12,7.94µM*,?,-0.4%,-8.3%
CSc1ccc(S(=O)(=O)N2CCC(C(=O)NC3CC3)CC2)cc1,/,7.9%,-0.2%,-3.4%
O=C(CNc1ccc(Br)cc1)NNC1=NCCC1,12.2%,5.62µM*,-0.7%,7.08µM*
Cc1ccc(NC(=S)NCc2cccn2C)cc1,-3.4%[46.1 µM],3.98µM*,-0.3%,?
O=S(=O)(Nc1cccc(CCc2ccccn2)c1)c1ccc2ccccc2c1,?,7.94µM*,0.0%,2.51µM*
CCN(CC)c1ccc(/C=N/NC(=S)NCc2ccco2)cc1,-33.1%,1.78µM*,0.5%,3.16µM*
Cc1c(Cl)cccc1NC(=S)NCC(c1cccnc1)N(C)C (centres undefined),5.1%,-35.2%,-0.2%,2.8%
COc1cc([N+](=O)[O-])cc(/C=N/NC(=O)C(C)Nc2ccccc2C)c1O (centres undefined),-1.7%,0.316µM*,-0.5%,0.501µM*
CCc1ccc(-c2nnn(CC(=O)N(C3CCCC3)C3CCS(=O)(=O)C3)n2)cc1 (centres undefined),/,/,-0.2%,/
COc1ccc(CN2CCN(c3cccc(C)c3C)CC2)cc1OC,-8.4%[46.1 µM],-20.9%,0.3%,-2.4%
O=C(O)c1cccc(CSc2nnc(COc3ccccc3)o2)c1,3.9%[46.1 µM],-31.3%,-0.1%,?
CCOc1ccc(CC(=O)NNC(=S)NC)cc1,11.1%,-37.4%,0.0%,-0.8%
CCCCC[C@H](O)/C=C/C=C/C=C/[C@H](O)C/C=C\CCCC(=O)O,/,6.7%,/,0.2%
C/C(CCC(C)C)=N\NC(=S)Nc1cc(S(=O)(=O)N2CCOCC2)ccc1N1CCOCC1,-46.3%,11.2µM*,4.5%,?
CC1CC1C(=O)Nc1nc(-c2cccs2)c(-c2cccs2)s1 (centres undefined),-34.8%,10µM*,-0.3%,11.9%
CCCn1c(N)c(C(=S)NC(=O)C2CC2)c(=O)n(C)c1=O,8.9%,3.55µM*,-1.0%,3.98µM*
N=c1oc2cc(O)ccc2cc1C(=O)Nc1ccccn1,-9.4%,35.4%,-0.1%,0.2%
O=C(NCc1ccccn1)C1(C(F)(F)F)CC(CCCO)CCCO1 (centres undefined),/,8.2%,/,0.9%
CCOn1c(-n2nc(C)cc2C)nc2ccccc2c1=O,-5.7%[46.1 µM],-34.8%,0.2%,5.6%
COc1cccc(C(=O)Nc2nnc(-c3ccccc3)s2)c1,/,?,-1.0%,-7.4%
N#CCSc1nc2ccccc2c(=O)n1CC1CCCC1,39.3%,-10.8%,-0.2%,-11.6%
COc1ccc(OCC(=O)N2N=C(C(F)F)CC2(O)C(F)F)cc1 (centres undefined),3.3%,-4.3%,-1.0%,-6.2%
O=S(=O)(/N=S1/CC=CCN1S(=O)(=O)c1ccccc1)c1ccccc1 (centres undefined),-5.7%[46.1 µM],11.2µM*,0.2%,?
NC(=O)c1ccc(N=Nc2c(-c3ccccc3)[nH]n(-c3ccccc3)c2=O)cc1,2.9%,6.0%,-0.2%,7.3%
COc1cccc([C@@H]2Oc3ccc(OC)cc3/C(=N/O[C@@H](C)c3cn([C@H]4COC[C@H]4O)nn3)[C@@H]2O)c1,/,5.9%[10 µM],/,3.7%[10 µM]
SMILES,NPSR antagonist,RORg inh,B2AR arrestin,VP16 counter
O=C(O)c1ccc(-c2noc(-c3ccccc3F)n2)cc1,/,/,/,10µM*
CCOC(=O)CSc1nnc(NC(=O)c2ccc3c(c2)OCO3)s1,/,11.2µM*,-0.1%,15.8µM*
O=c1c(-c2ccccc2)nc2cnc(N3CCOCC3)nc2n1Cc1ccc(F)cc1,/,1.5%,/,6.2%
O=c1c(Cl)cc(Cl)nn1-c1ccccc1,-20.7%,14.1µM*,-1.5%,?
C/C(=N\Nc1nc2ccccc2[nH]1)c1cc2ccccc2o1,?,4.47µM*,0.2%,3.55µM*
COc1ccccc1NS(=O)(=O)c1cc(NC(=O)c2ccc(Cl)nc2)ccc1Cl,-4.2%,15.7%,-0.2%,20µM*
NC(=S)N/N=C1\CC(n2nnn(-c3cccc(Cl)c3)c2=S)C2COC1O2 (centres undefined),-7.0%,3.98µM*,0.1%,?
Nc1cccc2c(=O)[nH]ccc12,/,1.2%,/,-5.4%
Cc1ccc2n(n1)c(=O)c(Cc1ccccc1)c([O-])[n+]2-c1ccccc1,9.4%,-20.7%,-0.8%,-4.3%
CC(C)(C)OC(=O)[C@H](Cc1ccccc1)NC(=O)c1[nH]cnc1C(=O)N[C@@H](Cc1ccccc1)C(=O)OCc1ccccc1,/,7.08µM*,0.2%,?
O=C(Nc1nc(-c2cccs2)c(-c2ccccc2)s1)c1ccco1,-16.1%[46.1 µM],?,-0.7%,7.94µM*
